Compound activity as filed in PubChem.
The list is not random: actives were taken first. Their share in the collection is about 1.4%.
Mtb MenB inh – inhibitors of Mycobacterium tuberculosis MenB enzyme. inhibition, % (concentration not given with the values). P9WNP5. MenB enzyme assay, absorbance read-out. AID 540299. 100,000 compounds, 0.43% hits; in the data active = inhibition above about 21%, passing the limit was not always enough
Target sequence (P9WNP5 whole entry, looked up): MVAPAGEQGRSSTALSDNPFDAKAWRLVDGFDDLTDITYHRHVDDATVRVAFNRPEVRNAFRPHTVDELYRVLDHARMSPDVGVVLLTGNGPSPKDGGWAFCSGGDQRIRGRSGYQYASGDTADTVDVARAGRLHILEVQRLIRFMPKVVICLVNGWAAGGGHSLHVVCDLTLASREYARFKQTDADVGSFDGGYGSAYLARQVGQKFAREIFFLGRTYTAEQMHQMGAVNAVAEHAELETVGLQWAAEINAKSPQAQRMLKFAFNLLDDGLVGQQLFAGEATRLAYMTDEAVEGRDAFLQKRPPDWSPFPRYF
MbtI inh – MbtI salicylate synthase inhibition | P9WFX0 | purified MbtI enzyme, fluorescence intensity read-out | inhibition, % (test concentration not listed) | 100,000 compounds, 0.89% hits; in the data active = inhibition mostly above about 56%, no sharp cut-off; inactive = mostly below about 77%
Polio RdRp inh – poliovirus RNA polymerase inhibition. poliovirus polymerase elongation, fluorescence polarization; hits give low values. 150,000 compounds, 0.66% hits. P03300. % elongation, % (compound at 16.7 µg/mL); in the data active = % elongation below about 90%
* hit, by the source's call; · = no result shown; ! = repeats disagree.

SMILES	Mtb MenB inh	MbtI inh	Polio RdRp inh
Cc1ccc(O)c(C(=O)c2cnn3c(=S)[nH]nc3c2)c1	-17.8	43.0	71.0*
Cc1ccc(N(CC(=O)Nc2ccccc2C(=O)NCc2ccco2)S(C)(=O)=O)cc1Cl	-13.5	1.2	21.0*
CCN(C(=O)C1CCCO1)C1CCCCC1 (configuration not stated)	-16.2	-15.6	100.0
Cc1ccc2nc(SCCC3OCCO3)nc(=O)n2c1	-16.6	10.2	100.0
CCc1cccc(NC(=O)C2COc3ccccc3O2)c1 (configuration not stated)	-5.4	8.2	102.0
O=C(NN1C(=O)c2ccccc2C1=O)c1ccccc1	8.2	·	100.0
O=C(Oc1ccc(Cl)cc1)c1ccc2snnc2c1	-17.3	-4.8	100.0
CCNc1nc(NCC)n2c(SCC(=O)N3CC(C)OC(C)C3)nnc2n1 (configuration not stated)	-18.9	-9.7	101.0
COC(=O)C(F)C(=O)OC	10.8	-0.6	88.0*
CC1CCN(C(c2nnnn2Cc2ccccc2)C(C)C)CC1 (configuration not stated)	-29.9	-8.8	100.0
CS/C(N)=N/S(=O)(=O)c1ccc(C)cc1	18.8	4.0	100.0
Cc1nn(-c2ccccc2)c(C)c1NC(=O)COC(=O)/C=C/c1cccs1	-20.9	-1.5	105.0
O=C1CC(c2ccc(S(=O)(=O)N3CCOC(COc4ccccc4)C3)cc2)CN1 (configuration not stated)	-2.4	-1.4	104.0
N/C(CN1CCCCC1)=N\O	-78.3	-7.4	103.0
CCc1ccccc1Nc1nc(-c2c(C)nc3sccn23)cs1	-5.5	49.2	101.0
O=C(NCc1ccc(Cl)cc1)c1ccc(Cn2c(=O)[nH]c3ccsc3c2=O)cc1	-13.0	-3.3	99.0
O=C(NC(=S)c1ccccc1)C1CC1	-37.5	74.4*	91.0
CC12COC3(C(=O)N4CCCCC4)CC1CCC32C (configuration not stated)	·	0.3	101.0
FC(F)(F)c1ccc(=S)[nH]c1	-42.9	93.4*	111.0
O=C(O)c1cc(-c2ccc(F)cc2)on1	47.4*	·	98.0
NNC(=O)CSc1c(-c2cccs2)[nH]c2ccccc12	37.7*	-18.9	99.0
Cc1cc(N2CCCC2)ccc1/C=C/C1=CCN(C)CC1	10.8	89.2	64.0*
CC1=NN(c2nc3ccccc3[nH]2)C(=O)/C1=C/N(C)C	-7.6	37.0	101.0
Nc1nc2cc(S(=O)(=O)N3CCOCC3)ccc2o1	1.8	25.0	·
O=C1CSC(c2ccccc2)N1C1CCCCC1 (configuration not stated)	-14.8	-4.1	105.0
SMILES	Mtb MenB inh	MbtI inh	Polio RdRp inh
Cc1ccc(O)c(C(=O)c2cnn3c(N)nnc3c2)c1	-2.5	-4.9	64.0*
COc1ccc(C(=S)N2CCCCC2)cc1OC	-37.0	82.2*	98.0
CN(C)CCC(=O)c1ccc(Br)cc1	-6.4	69.0*	102.0
CC(c1n[nH]c(=S)n1Cc1ccccc1)N(C)C (configuration not stated)	-25.3	59.1*	98.0
Cc1cc(C)c2c(N)c(C(=O)NC(C)c3ccccc3)sc2n1 (configuration not stated)	-3.0	·	105.0
O=C(CSC1=NCCc2ccccc21)c1ccc(-c2ccccc2)cc1	-24.8	0.2	83.0*
CCCCN(C)Cc1cccc(OC)c1OC	-10.8	-7.6	102.0
Cc1ccc(O)c(C(=O)c2cnn(-c3nc(C)cc(=O)[nH]3)c2)c1	-24.0	193.0	100.0
O=C(Nc1ccc(N2CCOCC2)c2nonc12)c1ccco1	-2.8	1.1	99.0
NC(=S)CC(=O)Nc1ccccc1	-36.2	92.6*	101.0
CC(N)CCc1ccc(Cl)cc1 (configuration not stated)	8.1	-0.7	100.0
O=c1[nH]c(NCCO)nc2ccccc12	-13.1	91.1	105.0
COc1ccc(OCC(O)CN(Cc2ccccc2)Cc2ccccc2)cc1 (configuration not stated)	-10.9	4.5	100.0
Cc1n[nH]c(=S)n1Cc1ccccc1	6.8	16.9	99.0
CN(C)C(=O)CSc1nc2cc(Cl)ccc2o1	-27.3	-4.6	·
FC(F)(F)c1cccc(Nc2nc3nonc3nc2Nc2ccc(Cl)cc2)c1	·	·	114.0
O=S(=O)(NC(c1ccccc1)c1ccccc1)c1ccccc1	-1.4	·	101.0
O=C(O)C1CSC(c2ccccc2)N1 (configuration not stated)	-9.3	17.0	101.0
Cc1cc(C)c(C)c(S(=O)O)c1C	-36.3	3.2	83.0*
CC1=C/C(=C/N(C)c2ccccc2)C(=O)S1	-147.2	28.0	100.0
O=C1CN(C(=O)CSc2ncc(C(F)(F)F)cc2Cl)c2ccccc2N1	-8.5	5.2	99.0
O=c1ccc(C(F)(F)Cl)c[nH]1	·	-11.9	103.0
CCOCCC(=O)Nc1ccc(Cl)cc1	-17.0	-13.9	103.0
O=C(c1cnn(-c2cccc(F)c2)c1-n1cccc1)N1CCN(c2ccccc2F)CC1	·	·	111.0
